The results in this text go back to PubChem BioAssay (NCATS).

Assay [1] can be described thus: qHTS of pediatric cancer cell lines to identify multiple opportunities for drug repurposing: Primary screen for Rh30 cells (AID 1347107). Also: nearly all actives have a fitted effect of over 75% in size. An outline of the steps: (§1)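 Viability after 48 h compound treatment at 37C, 500-1,000 cells/well, read as ATP luminescence with CellTiter-Glo. Primary screens used 11-point (MIPE, 0.78 nM-46 µM) or 8-point (NPC, 0.59 nM-46 µM) final concentrations; follow-up screens used 11-point dilutions.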
Background: In qHTS, concentration-response curves come from the screen itself.

Assay [2] in a line: qHTS of pediatric cancer cell lines to identify multiple opportunities for drug repurposing: Primary screen for Rh41 cells (AID 1347108). Also: nearly all actives have a fitted effect of over 70% in size. The procedure, abridged: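 Plated cells (500-1,000 per well, growth media) were allowed to settle for 5 hours, treated with compound dilutions for 48 hours, then lysed with CellTiter-Glo for 15 min at room temperature before luminescence reading.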

Assay [3] is described as follows: qHTS of pediatric cancer cell lines to identify multiple opportunities for drug repurposing: Primary screen for control Hh wild type fibroblast cells (AID 1347106). Also: nearly all actives have a fitted effect of over 55% in size. The procedure, abridged:
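Cells (500-1,000/well) in growth media were settled 5 h at 37 degrees C, then given compounds for 48 h. Viability was read as CellTiter-Glo luminescence. Primary runs used MIPE at 11 points (0.78 nM-46 µM) and NPC at 8 points (0.59 nM-46 µM); follow-ups used 11 points.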

A short description of assay [4]: qHTS of pediatric cancer cell lines to identify multiple opportunities for drug repurposing: Confirmatory screen for A673 cells (AID 1347110). Also: nearly all actives have a fitted effect of over 65% in size. The procedure, abridged:
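A673 cells at 500-1,000 cells/well were dosed 5 h after plating, in dilution series up to 46 uM final; primary runs used 8 or 11 points and confirmatory runs used 11 points. Viability was read by CellTiter-Glo luminescence after 48 h, against DMSO and 2.3 uM bortezomib controls.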

Assay [5] is described as follows: qHTS of pediatric cancer cell lines to identify multiple opportunities for drug repurposing: Confirmatory screen for BT-12 cells (AID 1347112). Also: nearly all actives have a fitted effect of over 55% in size. An outline of the steps: as §1
Assay [6] is described as follows: qHTS of pediatric cancer cell lines to identify multiple opportunities for drug repurposing: Confirmatory screen for DAOY cells (AID 1347114). Also: nearly all actives have a fitted effect of over 65% in size. An outline of the steps:
(§2)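 Viability measured as metabolically active cells via CellTiter-Glo luminescence following 48 hours of compound exposure, 11-point dilutions in confirmatory testing. 500-1,000 cells/well plated 5 hours before dosing; controls were DMSO and 2.3 µM bortezomib.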

The nature of assay [7]: qHTS of pediatric cancer cell lines to identify multiple opportunities for drug repurposing: Confirmatory screen for SJ-GBM2 cells (AID 1347116). Also: nearly all actives have a fitted effect of over 60% in size. The procedure, abridged:
as §2

Assay [8] in a line: qHTS of pediatric cancer cell lines to identify multiple opportunities for drug repurposing: Confirmatory screen for control Hh wild type fibroblast cells (AID 1347121). Also: nearly all actives have a fitted effect of over 70% in size. An outline of the steps:
as §1

Assay [9] can be described thus: qHTS of pediatric cancer cell lines to identify multiple opportunities for drug repurposing: Confirmatory screen for U-2 OS cells (AID 1347122). Also: nearly all actives have a fitted effect of over 65% in size. The procedure, abridged:
as §1

Assay [10] in a line: qHTS of pediatric cancer cell lines to identify multiple opportunities for drug repurposing: Confirmatory screen for Rh41 cells (AID 1347123). Also: nearly all actives have a fitted effect of over 60% in size. The procedure, abridged:
as §1

A short description of assay [11]: qHTS of pediatric cancer cell lines to identify multiple opportunities for drug repurposing: Confirmatory screen for RD cells (AID 1347124).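 Also: cells exposed to compound for 48 h before viability readout; nearly all actives have a fitted effect of over 65% in size.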 An outline of the steps:
as §1

The nature of assay [12]: qHTS of pediatric cancer cell lines to identify multiple opportunities for drug repurposing: Confirmatory screen for Rh30 cells (AID 1347126). Also: nearly all actives have a fitted effect of over 55% in size. The procedure, abridged: as §1
The nature of assay [13]: qHTS of pediatric cancer cell lines to identify multiple opportunities for drug repurposing: Confirmatory screen for SK-N-MC cells (AID 1347111).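 Also: cells exposed to compound for 48 h before the readout; nearly all actives have a fitted effect of over 70% in size.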 The procedure, abridged: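 SK-N-MC cells at 500-1,000 cells/well in growth media were pre-incubated 5 h, then exposed to compounds at 11-point dilutions for 48 h at 37 degrees C, 5% CO2. Viability was read as CellTiter-Glo luminescence.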

Assay [14] in a line: qHTS of pediatric cancer cell lines to identify multiple opportunities for drug repurposing: Confirmatory screen for LAN-5 cells (AID 1347113). Also: nearly all actives have a fitted effect of over 65% in size. An outline of the steps: as §1
Assay [15] can be described thus: qHTS of pediatric cancer cell lines to identify multiple opportunities for drug repurposing: Confirmatory screen for BT-37 cells (AID 1347117). Also: nearly all actives have a fitted effect of over 55% in size. An outline of the steps: as §1
Assay [16] in a line: qHTS of pediatric cancer cell lines to identify multiple opportunities for drug repurposing: Confirmatory screen for TC32 cells (AID 1347118). Also: nearly all actives have a fitted effect of over 65% in size. An outline of the steps: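 Luminescent CellTiter-Glo read-out of metabolically active TC32 cells after 48 h compound exposure. Primary: MIPE 11-point, 0.78 nM–46 µM; NPC 8-point, 0.59 nM–46 µM. Confirmatory: 11-point dilutions.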
A short description of assay [17]: qHTS of pediatric cancer cell lines to identify multiple opportunities for drug repurposing: Confirmatory screen for MG 63 (6-TG R) cells (AID 1347119). Also: nearly all actives have a fitted effect of over 55% in size. An outline of the steps:
as §1

The nature of assay [18]: qHTS of pediatric cancer cell lines to identify multiple opportunities for drug repurposing: Confirmatory screen for Rh18 cells (AID 1347125). Also: nearly all actives have a fitted effect of over 55% in size. An outline of the steps: as §1
Assay [19] can be described thus: qHTS of pediatric cancer cell lines to identify multiple opportunities for drug repurposing: Confirmatory screen for NB1643 cells (AID 1347109). Also: nearly all actives have a fitted effect of over 45% in size. The procedure, abridged:
as §1

A short description of assay [20]: qHTS of pediatric cancer cell lines to identify multiple opportunities for drug repurposing: Confirmatory screen for NB-EBc1 cells (AID 1347115). Also: nearly all actives have a fitted effect of over 45% in size. The procedure, abridged: as §1

Inconclusive results are not listed. Activity calls are given as the source filed them. Calls follow the shape of the dose curve; as a rule, active = well fitted curve in the direction sought with a large enough effect; inconclusive = small, poorly fitted or top-dose-only effect, or another doubt; inactive = no such curve, though single readings can be large; an effect the other way counts as inactive or inconclusive.
Potency is read from the fitted curve at half-maximal effect.

Consider `CCCCOc1c(C(=O)c2c(F)cc(C)cc2F)cnc2n[nH]cc12`, for which the Potency entry in assay [1] is “inactive”. Also, the Potency in assay [2] was 18.7 µM (active).
In the case of `Cc1nc(Nc2n[nH]c3c2CN(C(=O)N[C@H](CN(C)C)c2ccccc2)C3(C)C)c2sccc2n1`, the Potency in assay [3] is 14.8 µM (active); in [2], 6.62 µM (active); in assay [4], 13.1 µM (active); in [5] it was 13.1 µM (active). Also, the Potency result in assay [6], in assay [7], in assay [8], in assay [9], in [10] and in assay [11] was “inactive” each time. For the same compound, in assay [12], the Potency result is “inactive”.
`C1=CCOCc2cc(ccc2OCCN2CCCC2)Nc2nccc(n2)-c2cccc(c2)OCC1`: the Potency is 14.8 µM (active) in assay [1] and 5.9 µM (active) in assay [2].
With `COc1ccc(CC2SC(=O)NC2=O)cc1C(=O)NCc1ccc(C(F)(F)F)cc1` (configuration not stated), the Potency entry in assay [1] and in assay [2] was “inactive” each time.
As to `COc1cc(OC2CCN(C)CC2)ccc1Nc1ncc2c(n1)n(C1CCCC1)c(=O)n2C`, the Potency in [1] was 20.9 µM (active); in [2] it was 18.7 µM (active).
As for `Cc1coc2c1C(=O)C(=O)c1c-2ccc2c1CCCC2(C)C`, the Potency entry in assay [1] and in [2] was “inactive” in each case.
Consider `Nc1ccc(C(=O)c2cc3c(ccc4ccccc43)[nH]2)cc1`, for which the Potency result in assay [1] was “inactive”. In addition, the Potency in [2] is 4.69 µM (active).
With `Cc1[nH]c2ccccc2c1CCNCc1ccc(C=CC(=O)NO)cc1`, the Potency in [3] was 1.87 µM (active); in assay [2], 0.235 µM (active); in assay [4], 0.329 µM (active); in assay [13], 0.0827 µM (active); in assay [5], 0.737 µM (active); in [14], 0.261 µM (active). Moreover, the Potency in [15] is 0.165 µM (active); in assay [16], 0.117 µM (active); in assay [17], 0.165 µM (active); in assay [10], 0.0041 µM (active); in [18] it was 0.165 µM (active). Further, the Potency result in assay [7] and in assay [11] was “inactive” in each case.
For the compound `COc1ccc2c(OCc3nnc4ccc(-c5ccccc5)nn34)ccnc2c1`, the Potency entry in assay [1] was “inactive”.
`CCNC(=O)Nc1ccc2ncc(Nc3ccc(C)cc3)nc2n1`: the Potency result in [3], in [19], in [4], in [13], in assay [5] and in [14] was “inactive” in each case. For the same compound, the Potency result in [6], in [15], in assay [16], in assay [17], in assay [8] and in assay [9] was “inactive” each time. In addition, the Potency result in assay [10], in assay [11], in assay [18] and in [12] was “inactive” each time.
`CC1(C)O[C@@H]2C[C@@H]3[C@H]4C[C@@H](F)C5=CC(=O)C=C[C@]5(C)[C@@]4(F)[C@@H](O)C[C@]3(C)[C@]2(C(=O)CO)O1`: the Potency result in assay [3], in assay [8], in [18] and in assay [12] was “inactive” each time. The Potency in assay [4] was 0.0928 µM (active); in assay [13] it was 0.293 µM (active); in [5], 0.0737 µM (active); in assay [6], 0.737 µM (active); in [20], 11.7 µM (active); in assay [15] it was 0.0827 µM (active). The Potency in assay [16] is 0.369 µM (active); in [17], 2.61 µM (active); in assay [9], 1.31 µM (active); in assay [10] it was 0.585 µM (active); in assay [11], 8.27 µM (active).
In the case of `Cc1cc(Nc2cc(CN3CCOCC3)c3nc(C)c(Cc4ccc(Cl)cc4F)n3n2)n[nH]1`, the Potency in assay [1] and in assay [2] was 14.8 µM (active) each time.
On to `Cc1c(CN2CCN(S(C)(=O)=O)CC2)sc2c(N3CCOCC3)nc(-c3cnc(N)nc3)nc12`, for which the Potency in assay [3] is 0.209 µM (active); in [2] it was 0.148 µM (active); in assay [4] it was 1.85 µM (active); in [13], 0.827 µM (active); in assay [14], 1.31 µM (active); in assay [15], 2.08 µM (active). Also, the Potency in [16] is 0.737 µM (active); in [17], 0.329 µM (active); in assay [10], 0.928 µM (active); in [18], 1.04 µM (active).
On to `Cc1c(Cn2c(C)nc3c(C(=O)O)cc(N4CCOCC4)cc32)cccc1C(F)(F)F`, for which the Potency result in assay [3], in [4], in assay [5], in [7], in [17] and in [8] was “inactive” throughout. The Potency entry in assay [10], in assay [11], in assay [18] and in [12] was “inactive” each time. Further, the Potency in assay [2] was 7.43 µM (active); in [9] it was 23.3 µM (active).
`Nc1nc(Nc2ccc(S(N)(=O)=O)cc2)nn1C(=O)c1c(F)cccc1F`: the Potency result in assay [1] is “inactive”. Moreover, the Potency in assay [2] was 14.8 µM (active).
For the compound `Cc1cc(Nc2ncnc3ccc(-c4ccc(CNCCS(C)(=O)=O)o4)cc23)ccc1Oc1ccn2ncnc2c1`, the Potency result in assay [3], in [5], in [17] and in assay [8] was “inactive” in each case. Moreover, the Potency in assay [2] was 11.8 µM (active); in [13], 20.8 µM (active); in assay [14] it was 20.8 µM (active); in assay [7] it was 0.0657 µM (active); in assay [15], 16.5 µM (active); in [16], 18.5 µM (active). Besides, the Potency in assay [10] is 2.33 µM (active).
In the case of `O=C(O)CCCc1c[nH]c2ccccc12`, the Potency entry in assay [1] and in assay [2] was “inactive” each time.
With `C=CCn1c(=O)c2cnc(Nc3ccc(N4CCN(C)CC4)cc3)nc2n1-c1cccc(C(C)(C)O)n1`, the Potency entry in assay [3] and in assay [8] was “inactive” in each case. Moreover, the Potency in assay [2] was 0.469 µM (active); in assay [4], 2.61 µM (active); in assay [5] it was 10.4 µM (active); in assay [6], 1.85 µM (active); in assay [7], 0.737 µM (active); in assay [17] it was 1.31 µM (active). The Potency is 1.65 µM (active) in assay [9], 1.17 µM (active) in assay [10] and 0.737 µM (active) in assay [11].
With `CCN1CCN(Cc2ccc(-c3cc4c(N[C@H](C)c5ccccc5)ncnc4[nH]3)cc2)CC1`, in assay [3], the Potency entry is “inactive”. The Potency was 13.5 µM (active) in assay [19]; 0.479 µM (active) in [4]; 0.851 µM (active) in assay [13]; 26.9 µM (active) in assay [5]; 9.55 µM (active) in [14]; 8.51 µM (active) in [6]. In addition, the Potency in assay [7] is 30.2 µM (active); in assay [15] it was 2.69 µM (active); in assay [16], 0.759 µM (active); in assay [17] it was 13.5 µM (active); in assay [8], 42.7 µM (active); in assay [9] it was 12 µM (active). The Potency in assay [10] was 1.51 µM (active); in assay [11], 21.4 µM (active); in assay [18], 33.9 µM (active); in [12] it was 15.1 µM (active).
`CC(C)(C)NC(=O)[C@H]1CN(Cc2cccnc2)CCN1C[C@@H](O)C[C@@H](Cc1ccccc1)C(=O)N[C@H]1c2ccccc2C[C@H]1O`: the Potency entry in assay [3], in [4], in [5], in [14], in assay [8] and in assay [11] was “inactive” throughout. In addition, the Potency entry in assay [18] is “inactive”. Besides, the Potency in assay [2] is 3.72 µM (active); in assay [17], 23.3 µM (active); in assay [9] it was 23.3 µM (active); in [10], 20.8 µM (active); in assay [12], 18.5 µM (active).
